# High-throughput results from PubChem BioAssay.
# Tb PYK inh – qHTS of Trypanosoma Brucei Inhibitors | TbPYK enzyme, Kinase-Glo Plus ATP luminescence, 45 min | 0.12% of 410,000 active | AID 624173, 2012 | pyruvate kinase (Trypanosoma brucei), Q57TT1 | Potency, µM (doses to about 76.8 µM), without a hit: top-dose activity, negative = inhibition, usual class: inhibitors; further: potency means the concentration at half of the fitted maximal effect; on the % scale 0 is the no-effect control and ±100 the full control effect; nearly all actives have a fitted effect of over 50% in size
#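 Readout: single end-point luminescence (Kinase-Glo Plus, 10 min). Reaction conditions were TbPYK/substrate plus 130 uM ADP, 45 min at RT, pH 7.2 TEA buffer. No-enzyme wells served as controls, and data were normalized before concentration-response fitting.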
# CHX counter – Cycloheximide Counterscreen for Small Molecule Inhibitors of Shiga Toxin | cell reporter, cycloheximide protein synthesis inhibition counterscreen | max response, % | 12% of 300,000 active; in the data active means max response mostly above about 13%, no sharp cut-off; inactive means mostly below about 14%; further: read at 38.3 µM for the half of the compounds with a filed dose; 0% is about no effect
# RE007 growth inh – qHTS Assay for Inhibitors of the HIV-1 protein Vpr; S. pombe RE007 Vpr strain, BacTiter-Glo ATP luminescence, 24 h; Potency, µM (top dose mostly 92.2 µM), without a hit: at the top dose activity change, negative = less growth, actives largely listed as inhibitors; 0.21% of 360,000 active; AID 651644, 2012; active means well fitted falling curve with a large enough effect; inconclusive means small, poorly fitted or top-dose-only effect; inactive means no such curve, though single readings can be large or run the other way; further: potency means the concentration at half of the fitted maximal effect; on the % scale 0 is the no-effect control and ±100 the full control effect; nearly all actives have a fitted effect of over 50% in size
#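 Fission yeast strain RE007, carrying one chromosomally integrated HIV-1 vpr copy, was seeded at OD 0.01 in PMG+AL medium with 23 nL pinned compound. After 24 h at 30 °C and 99% humidity, viability was read by BacTiter-Glo luminescence.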
# Shiga toxin inh – A qHTS for Small Molecule Inhibitors of Shiga Toxin | Vero cells, Shiga toxin protein synthesis inhibition reporter | 9.2% of 290,000 active | inhibition, % at 38.7 µM; in the data active means inhibition mostly above about 28%, no sharp cut-off; inactive means mostly below about 43%; further: 0% is about no effect
# FBPA Giardia inh – qHTS Assay for Inhibitors of Fructose-1,6-bisphosphate Aldolase from Giardia Lamblia; 0.71% of 290,000 active; A8B2U2; purified Giardia FBPA; Potency, µM (top dose mostly 59.6 µM), inactives show at the highest dose activity, negative = inhibition, usual class: inhibitors; further: potency means the concentration at half of the fitted maximal effect; on the % scale 0 is the no-effect control and ±100 the full control effect; nearly all actives have a fitted effect of over 55% in size
#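 40 nM FBPA preincubated 10 min at RT with compound (up to 57.5 uM final), then substrate plus GAPDH/TPI/NAD/arsenate coupling and diaphorase/resazurin added. Fluorescence read after 20 min at RT, 525/598 nm.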
# LmPK inh – qHTS Assay for Inhibitors of Leishmania Mexicana Pyruvate Kinase (LmPK); Potency, µM (doses to about 57.5 µM), for inactives: top-dose activity change, negative = inhibition, actives largely listed as inhibitors; Q27686; 0.37% of 290,000 active; purified LmPK, Kinase-Glo ATP luminescence, 1 h; further: potency means the concentration at half of the fitted maximal effect; on the % scale 0 is the no-effect control and ±100 the full control effect
# Target sequence (Q27686 whole entry, looked up): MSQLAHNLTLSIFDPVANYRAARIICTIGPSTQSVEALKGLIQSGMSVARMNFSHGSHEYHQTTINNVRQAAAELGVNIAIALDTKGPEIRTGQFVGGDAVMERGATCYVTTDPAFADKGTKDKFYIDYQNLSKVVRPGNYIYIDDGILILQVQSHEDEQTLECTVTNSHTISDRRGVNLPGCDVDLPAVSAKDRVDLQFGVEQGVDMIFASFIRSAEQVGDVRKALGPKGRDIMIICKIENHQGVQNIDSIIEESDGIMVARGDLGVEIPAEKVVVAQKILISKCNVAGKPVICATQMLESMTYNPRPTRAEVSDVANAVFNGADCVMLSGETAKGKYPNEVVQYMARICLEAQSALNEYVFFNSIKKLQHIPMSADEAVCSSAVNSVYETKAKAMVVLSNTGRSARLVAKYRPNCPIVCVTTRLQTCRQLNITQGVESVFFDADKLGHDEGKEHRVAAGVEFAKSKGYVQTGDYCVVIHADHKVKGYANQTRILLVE
#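 In 50 mM imidazole pH 7.2 with 7 mM MgCl2, LmPK (0.1 nM) turned over PEP (0.5 mM) and ADP (0.1 mM) for 1 h at room temperature. Luciferase read-out of ATP.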
# Numbers without * were called inactive; ? = inconclusive; · = no result given; [ ] = dose if it differs, or a comment. The full list was thinned out, with hits kept by preference. Unless noted, the call rests on the fitted dose curve; in most records, active means well fitted curve in the direction sought with a large enough effect; inconclusive means small, poorly fitted or top-dose-only effect, or another doubt; inactive means no such curve, though single readings can be large; an effect the other way counts as inactive or inconclusive.
SMILES,Tb PYK inh,CHX counter,RE007 growth inh,Shiga toxin inh,FBPA Giardia inh,LmPK inh
Cc1ccc(S(=O)(=O)NC(=S)c2ccccc2)cc1,-6%,·,1%,·,·,·
O=c1[nH]c(=S)[nH]c(O)c1N=Nc1cc2c(cc1[N+](=O)[O-])OCO2,?,-2,8%,-11,-11%,-30%
O=C1C2C3C=CC(C3)C2C(=O)N1c1ccc2ccccc2c1 (stereo not given),-5%,1,-6%,50,5%,9%
CCc1ccccc1NC(=O)CSc1nc2ccccc2nc1Cc1cccc(OC)c1,16%,·,·,·,·,·
Fc1cccc(Cl)c1Cc1noc(/C=C/c2ccccc2)n1,-3%,21*,-4%,148,1%,3%
O=C1CNC(=S)N1c1nc2ccccc2s1,1%,29*,5%,82*,?,-21%
CC(C)CC1c2[nH]c3ccccc3c2CCN1C(=O)C1CCOCC1 (stereo not given),0%,-3,-13%,6,-6%,2%
COC(=O)c1ccc(Nc2ncnc3c2nc2n3CCCC2)cc1,4%,·,·,·,·,·
O=C(N/N=C1/CC(c2ccccc2)Oc2ccccc21)C1CC1 (stereo not given),5%,-5,-7%,23,4%,-3%
CC(C)N=C1NN=C(c2ccc(F)cc2)CS1,?,18*,-10%,80*,-18%,?
O=C(/C=C/c1ccc(Cl)cc1Cl)Nc1cccc(S(=O)(=O)NC2=NCCCCC2)c1,4%,26*,4%,13*,-2%,1%
Cc1ccnc(NC(=O)c2ccccc2NC(=O)C(C)(C)C)c1,-1%,0,1%,-2,-3%,0%
Cc1ccc(F)cc1NC(=O)CCc1c(C)nn(-c2ccc(N3CCCC3)nn2)c1C,20%,·,·,·,·,·
O=C(COc1ccc2ccc(=O)oc2c1)Nc1ccc(CCO)cc1,-3%,-2,5%,33,-2%,-1%
CCCCN(C)C(=O)C1CCC(CNS(=O)(=O)c2ccc(Cl)cc2)CC1 (stereo not given),-1%[15.4 µM],·,·,·,·,·
CN1CCC/C1=C/C=C1\SC(=S)NC1=O,-15%,18,0%,35*,?,-6%
COCC1CCCCN1C(=O)c1cccc(OC2CCN(S(C)(=O)=O)CC2)c1 (stereo not given),6%,16*,4%,16,·,0%
O=C(CCN1C(=O)S/C(=C\C=C\c2ccccc2)C1=O)Nc1ccc(O)cc1,0%,32*,2%,52*,-13%,7%
COc1ccc(OC)c(C(=O)CN2C(=O)N(c3ccc(C)cc3)S(=O)(=O)c3ccccc32)c1,-6%,·,·,·,·,·
Cc1ccc(NC(=O)CSc2nnc(-c3cccnc3)o2)c(C)c1,-6%,·,15%,·,·,·
C/C=C1\COC(C(=O)NCCN2CCOCC2)(C(F)(F)F)C=C1C=C(C)C (stereo not given),·,12,·,11,3%,·
COc1cccc(C(=O)Nc2ccc(C(=O)c3ccncc3)cc2)c1,-6%,17*,14%,4,·,-1%
CCSc1nc2ccc(N3C(=O)C4C5C=CC(C5)C4C3=O)cc2s1 (stereo not given),-12%,27*,-15%,50*,-5%,3%
NC(=S)Nc1nccc(-c2cccs2)n1,0%,41*,12%,61*,3%,-2%
Cc1ccc2oc(-c3cccc(NC(=O)/C=C/c4cccc([N+](=O)[O-])c4)c3C)nc2c1,1%,57*,-19%,97*,8%,-10%
SMILES,Tb PYK inh,CHX counter,RE007 growth inh,Shiga toxin inh,FBPA Giardia inh,LmPK inh
CCOC(=O)N1CCC(NC(=O)c2ccc3c(c2)N(Cc2ccccc2C)C(=O)c2ccccc2S3=O)CC1 (stereo not given),-5%,·,·,·,·,·
NC(=O)COc1ccccc1C1=NO[C@@](CC(=O)O)(C(=O)Nc2ccc3c(c2)OCCO3)C1,-8%,19*,3%,31,-17%,0%
COc1ccc(-c2noc(N3CCN(c4cccc(C)c4C)CC3)n2)cc1OC,1%,·,·,·,·,·
CCOC(=O)c1sc(NC(=O)c2cc(-c3ccc(C)cc3)nc3ccccc23)c(C#N)c1C,-22%,1,13%,-15,8%,5%
O=C(Nc1ccc(F)cc1F)c1ccc2nc(N3CCOCC3)sc2c1,-2%,18*,-5%,49*,9%,-1%
COc1ccc(CCNC(=O)Cn2nnc(-c3ccc(C(F)(F)F)cc3)n2)cc1OC,0%,·,·,·,·,·
Nc1c(C(=O)c2ccc(F)cc2)oc2ccccc12,1%,38*,2%,44*,-6%,-2%
Cc1cc(C)c(C#N)c(SCC(=O)Nc2ccccc2C(N)=O)n1,-15%,23*,-7%,51*,3%,4%
COC(=O)c1ccccc1NC(=O)c1nc(S(=O)(=O)Cc2ccccc2)ncc1Cl,3%,-10,0%,-2,·,-4%
COc1ccc(N2CCN(C(=O)c3cn(C)c4ccc(S(=O)(=O)N(C)C5CCCCC5)cc4c3=O)CC2)cc1,-2%,·,·,·,·,·
CCc1ccc(NC(=O)CC2C(=O)N(c3cccc(C)c3)C(=O)N2Cc2cccs2)cc1 (stereo not given),-5%,·,·,·,·,·
CCOC(=O)C1(Cc2cccc(Cl)c2)CCCN(C(=O)c2cc(C(C)C)nn2C)C1 (stereo not given),-2%,32*,3%,35,·,-10%
CC(C)CC(=O)NC(=S)Nc1ccc(N2CCOCC2)cc1,1%,24*,-14%,48*,-1%,1%
N#Cc1ccccc1Cn1cc(C(=O)c2ccco2)c2ccccc21,2%,47*,3%,23*,1%,0%
CCN1CCN(Cc2coc3ccc(C)cc3c2=O)CC1,0%,27*,-25%,38*,0%,2%
COc1ccc(-c2cnn3c4c(c(C)nc23)CCN4C(C)C)cc1OC,3%,27*,-10%,47*,0%,2%
O=[N+]([O-])c1cccc(S(=O)(=O)NCCNS(=O)(=O)c2cccc([N+](=O)[O-])c2)c1,-10%,·,·,·,·,·
COc1ccc(C(=O)COC(=O)c2cccnc2Cl)c(OC)c1,-2%,38*,20%,72*,-6%,-3%
Cc1ccc(N2C(=O)CC(Sc3ccccc3C(=O)O)C2=O)cc1 (stereo not given),-2%,13,10µM*,-13,7%,3%
O=c1oc2ccccc2cc1NCc1ccccc1O,-2%,55*,?,123*,-10%,-3%
Cc1ccc(-c2nnc(Nc3ccc(Br)cc3)c3ccccc23)cc1S(=O)(=O)N1CCN(C)CC1,5%,·,·,·,·,·
